BAZ2B inh: qHTS Assay for Inhibitors of BAZ2B. hit rate 4.4% among 360,000. Bromodomain adjacent to zinc finger domain protein 2B (Homo sapiens), Q9UIF8. Potency, µM (highest dose often 114 µM), most hits filed as inhibitors. AlphaScreen BAZ2B-H3K14Ac peptide displacement. AID 504333, 2011; also: nearly all actives have a fitted effect of over 60% in size
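Compounds, titrated to a top concentration of 110 uM, were incubated 30 min at room temperature with preformed BAZ2B/acetyl-K14 H3 peptide complex (50 nM each). Proximity signal was measured by AlphaScreen after 20 min with beads.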
HP1b chromo inh: HTS for Inhibitors of HP1-beta Chromodomain Interactions with Methylated Histone Tails | Chromobox protein homolog 1 (Homo sapiens), P83916 | AlphaScreen HP1-beta / biotin-H3K9me3 peptide binding | Potency, µM (highest dose often 114 µM), hits mostly inhibitors | hit rate 0.56% among 390,000 | AID 540317, 2011; also: nearly all actives have a fitted effect of over 70% in size
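Compound inhibition of the preformed complex between 50 nM HP1-beta and 50 nM biotinylated H3K9me3 peptide was read by AlphaScreen. Buffer was PBS pH 7.4 with 0.01% Tween-20. Incubations ran 30 min at room temperature, with 10 ug/mL donor/acceptor beads.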
JMJD2A Tudor inh: qHTS Assay for Inhibitors of JMJD2A-Tudor Domain | AlphaScreen JMJD2A-Tudor / H3K4me3 peptide binding | hit rate 4.4% among 390,000 | AID 504339, 2011 | Lysine-specific demethylase 4A (Homo sapiens), O75164 | Potency, µM (titrated, usually from 114 µM), actives largely listed as inhibitors; also: nearly all actives have a fitted effect of over 50% in size
PLK1 PBD block: qHTS for Inhibitors of PLK1-PDB (polo-like kinase 1 - polo-box domain): Primary Screen; Potency, µM, most hits filed as inhibitors; Serine/threonine-protein kinase PLK1 (Homo sapiens), P53350; hit rate 2.8% among 360,000; Plk1 PBD binding of FITC phosphopeptide, fluorescence polarization; also: series mostly up to about 57 µM; nearly all actives have a fitted effect of over 65% in size
G9a block: qHTS Assay for Inhibitors of Histone Lysine Methyltransferase G9a. G9a H3K9 monomethylation, AlphaScreen, 2 h. Histone-lysine N-methyltransferase EHMT2 (Homo sapiens), Q96KQ7. AID 504332, 2011. hit rate 8.8% among 350,000. Potency, µM (top dose mostly 102 µM), usual class: inhibitors; also: nearly all actives have a fitted effect of over 75% in size
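Chemiluminescent proximity detection of H3K9 monomethylation, read after 10 min bead incubation in the dark. Reaction: 20 nM G9a, 500 nM biotin-H3K9 peptide, 20 uM SAM cofactor, 2 h, room temperature, following 15 min enzyme-compound preincubation.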
PI5P4K alpha inh: qHTS for Inhibitors of phosphatidylinositol 5-phosphate 4-kinase (PI5P4K) | PI5P4Kalpha enzyme, ADP-Glo luminescence, 60 min; hits give low values | max response, % | hit rate 1.2% among 330,000; active = max response of -50% or lower; inconclusive = between -30% and -50%; inactive = -30% or higher; also: value at the top dose of about 77 µM
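ADP-Glo luminescence end-point after a 60 min room-temperature kinase reaction. PI5P4Kalpha and substrate in HEPES pH 7.4 buffer with EGTA, 0.1% CHAPS and 5% DMSO; ATP at 5 microM final.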
Of the large screens only hits and unclear results are named; the others gave an inactive call. Rows were chosen to be rich in hits. Some 12% of all compounds tested hit in one or more screens of this group. Unless noted, calls follow the shape of the dose curve; as a rule, active = well fitted curve in the direction sought with a large enough effect; inconclusive = small, poorly fitted or top-dose-only effect, or another doubt; inactive = no such curve, though single readings can be large; an effect the other way counts as inactive or inconclusive.

CCCn1c2ccccc2c2cnn(CC(=O)NCCc3ccc(OCC)c(OCC)c3)c(=O)c21	none (no result: PLK1 PBD block, PI5P4K alpha inh)
Cc1cc(C(=O)Nc2sc3c(c2C#N)CCC3)no1	PLK1 PBD block inconclusive, G9a block inconclusive (no result: PI5P4K alpha inh)
CC(Cl)OC(=O)Nc1cccc2cccnc12 (centres undefined)	JMJD2A Tudor inh inconclusive (no result: BAZ2B inh, PLK1 PBD block, G9a block, PI5P4K alpha inh)
COc1ccc(S(=O)(=O)N2CCCCC2c2cc(C(=O)Nc3ccc(OC)cc3C)no2)cc1 (centres undefined)	none (no result: BAZ2B inh, HP1b chromo inh, JMJD2A Tudor inh, G9a block)
Nc1nc(NCCc2ccccc2)c2[nH]cnc2n1	none (no result: BAZ2B inh, PLK1 PBD block, G9a block, PI5P4K alpha inh)
Cn1nc(C(F)(F)F)c2cc(C(=O)O)sc21	none
Cc1nc(C)c(C(=O)NCc2ccccc2Cl)o1	JMJD2A Tudor inh inconclusive, PLK1 PBD block 21µM, G9a block inconclusive (no result: PI5P4K alpha inh)
CCN(CC)/C(Sc1ccccc1)=C(\C(Cl)=C(Cl)Cl)[N+](=O)[O-]	BAZ2B inh 50µM, PLK1 PBD block inconclusive, G9a block inconclusive
CCc1nnc(NC(=O)CSc2nnc(COc3ccccc3C)o2)s1	G9a block 50µM
Cc1ccc(/C=N/N=C2/NC(=O)C(CC(=O)N3CCOCC3)S2)cc1 (centres undefined)	BAZ2B inh inconclusive, PLK1 PBD block inconclusive, G9a block 28µM
O=C(NCc1cccc(Br)c1)c1cccn1-c1nnc(N2CCCCC2)s1	none (no result: PLK1 PBD block, PI5P4K alpha inh)
COc1cccc(CNC(=O)CCC2CCCN(C(=O)c3cccnc3SC)C2)c1 (centres undefined)	JMJD2A Tudor inh 40µM
CCCC1C2CN(C(C)=O)CC=C2C(C#N)=C(N)C1(C#N)C#N (centres undefined)	G9a block 14µM
CC(=O)Nc1cccc(C(=O)NC(C)c2ccc(-n3ccnc3)cc2)c1 (centres undefined)	BAZ2B inh inconclusive, G9a block 45µM
COc1cccc(CN2CCNC(=O)C2CC(=O)NCc2cc(C(C)C)no2)c1 (centres undefined)	G9a block 50.1µM
CCN(C(=O)Cc1c(C(=O)O)[nH]c2ccccc12)c1cc(OC)ccc1OC	BAZ2B inh inconclusive, JMJD2A Tudor inh inconclusive
Cn1c(N2CCN(C(=O)Nc3ccc(C(F)(F)F)cc3)CC2)nc2ccccc21	JMJD2A Tudor inh inconclusive, PLK1 PBD block 11µM, PI5P4K alpha inh inconclusive
Oc1ccc(/C=N/Nc2ccnc3cc(Cl)ccc23)c(O)c1O	BAZ2B inh 45µM, JMJD2A Tudor inh inconclusive, PLK1 PBD block 2.1µM, G9a block 22µM, PI5P4K alpha inh -74
Cn1c(N)c(C(=O)CSc2n[nH]c(-c3ccccc3)n2)c(=O)n(C)c1=O	none
Cc1ccc(SCc2nc(-c3ccc(C(=O)NCC(C)c4ccccc4)cc3)oc2C)cc1 (centres undefined)	none (no result: PLK1 PBD block, PI5P4K alpha inh)
Cc1ccc(OCCC(=O)OCC(=O)Nc2ccc(N3CCOCC3)cc2)cc1	G9a block inconclusive
CCC(=O)N1CCc2cc(S(=O)(=O)NC(Cc3ccccc3)C(=O)NCc3cccc(OC)c3)ccc21 (centres undefined)	none (no result: BAZ2B inh, PLK1 PBD block, PI5P4K alpha inh)
CCCCCn1c(N)c(-c2nc3ccccc3o2)c2c([N+](=O)[O-])nn(C)c(=O)c21	BAZ2B inh inconclusive, JMJD2A Tudor inh 44.7µM
COC(=O)c1ccc(NS(=O)(=O)c2ccc3c(c2)n(C)c(=O)c(=O)n3C)cc1	none (no result: BAZ2B inh, PLK1 PBD block, PI5P4K alpha inh)
Nc1nnc(CC(=O)N/N=C/c2cccc([N+](=O)[O-])c2)s1	none
CC1CCCCN1C(=O)COC(=O)c1ccc2c(c1)C(=O)N(Cc1ccco1)C2=O (centres undefined)	none
CCc1ccc2c(COC(=O)c3n[nH]c4ccccc34)cc(=O)oc2c1	JMJD2A Tudor inh inconclusive, G9a block 35.5µM
CCCCCOC(=O)C(C)c1c(C)[nH]c(=S)[nH]c1=O (centres undefined)	G9a block 71µM
CC1CC(C)CN(S(=O)(=O)c2ccc(C(=O)Nc3nnc(C4CC4)o3)cc2)C1 (centres undefined)	BAZ2B inh inconclusive
O=S(=O)(c1cccc(C(F)(F)F)c1)N1CCN(c2nc(-c3cccs3)nc3cc(Cl)ccc23)CC1	none (no result: BAZ2B inh, PLK1 PBD block, G9a block, PI5P4K alpha inh)
O=C(Cc1ccc(Cl)cc1)Nc1cc(S(=O)(=O)N2CCOCC2)ccc1N1CCCC1	G9a block 44.7µM
CC1CCC(NC(=O)c2ccc3c(c2)S(=O)(=O)c2ccccc2C3=O)CC1 (centres undefined)	none (no result: BAZ2B inh, G9a block)
Cc1ccc2c(c1)c1c(c(=O)n(-c3ccccc3C)c(=O)n1CC(=O)NCc1ccccc1)n2C	G9a block inconclusive (no result: PLK1 PBD block, PI5P4K alpha inh)
OC(COC(c1ccccc1)c1ccccc1)CN1CCc2ccccc2C1 (centres undefined)	none
CC(Sc1n[nH]c(-c2ccccc2)n1)C(=O)c1c(N)n(C)c(=O)n(C)c1=O (centres undefined)	G9a block 50µM
Cc1onc(-c2c(F)cccc2Cl)c1C(=O)O/N=C(\N)c1ccc([N+](=O)[O-])o1	BAZ2B inh inconclusive, G9a block 40µM
CCN(CC)S(=O)(=O)c1ccc(N2CCCCC2)c(NC(=O)/C(C#N)=C/c2ccc(OC)cc2)c1	none
COC(=O)c1nc(NC(=O)c2ccc(Br)cc2)n[nH]1	PLK1 PBD block 23.8µM
CC(C)CC(=O)c1c[nH]c(C(=O)NCc2cccs2)c1	G9a block 0.22µM
Cc1ccc(S(=O)(=O)Cn2nnnc2C(C(C)C)N2CCC(C(N)=O)CC2)cc1 (centres undefined)	none
Cc1cccc(OCC(=O)Nc2ccccc2C(=O)OCc2cc(=O)n3ccsc3n2)c1	none (no result: PLK1 PBD block, PI5P4K alpha inh)
Cc1ccc(S(=O)(=O)Cn2nnnc2C(C(C)C)N2CCc3ccccc3C2)cc1 (centres undefined)	BAZ2B inh inconclusive, JMJD2A Tudor inh 28µM, PLK1 PBD block inconclusive, G9a block inconclusive (no result: PI5P4K alpha inh)

From PubChem BioAssay
